Bioassay records as filed in PubChem BioAssay.
An excerpt weighted towards active compounds, which were near 9.3% of everything screened.
Sm TGR inh: S. mansoni TGR enzyme inhibition; Q962Y6; purified TGR, DTNB reduction, TNB absorbance 405 nm; Potency, µM (doses to about 114 µM), most hits filed as inhibitors; hit rate 3% among 360,000; AID 485364; note: nearly all actives have a fitted effect of over 60% in size
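TGR 20 nM + NADPH 100 uM (dispensed conc.), cpd preinc 15 min RT; start with NADPH (500 uM addition) then DTNB (15 mM addition). Kinetic TNB absorbance, 405 nm filter. Four-parameter Hill fit across titration.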
HCV inh: inhibitors of hepatitis C virus infection; Huh7.5.1 HCVcc-Cre infection, luciferase reporter, 44 h; Potency, µM (highest dose often 41.8 µM), most hits filed as inhibitors; hit rate 3.4% among 340,000; AID 651820
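Cells seeded at 1,000/well and cultured 4 h, then compounds added followed by HCVcc-Cre virus (~0.5 moi). After 44 h further culture, luciferase substrate was added, plates held 15 min at room temperature, and luminescence read for 15 sec.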
FMDV inh: antivirals against foot and mouth disease virus; FMDV antiviral cell-based qHTS; Potency, µM (series often up to 57.9 µM), usual class: inhibitors; hit rate 1.2% among 410,000; calls by dose curve; tested in HEK293T cells; note: read-out not given here; nearly all actives have a fitted effect of over 45% in size
VACV Venus inh: inhibitors of vaccinia virus (Venus reporter); Vaccinia virus Venus reporter expression, fluorescence; Potency, µM (highest dose often 36.5 µM), hits mostly inhibitors; hit rate 0.46% among 330,000; calls by dose curve; tested in A549 cells; note: nearly all actives have a fitted effect of over 30% in size
Vaccinia mCherry: vaccinia inhibition (mCherry reporter) | Vaccinia virus mCherry reporter infection, fluorescence | Potency, µM (titrated, usually from 36.5 µM), actives largely listed as inhibitors | hit rate 0.63% among 310,000; calls by dose curve; tested in A549 cells; note: nearly all actives have a fitted effect of over 35% in size
HCMV inh: human cytomegalovirus inhibition. HFF cells, HCMV-luciferase reporter, 72 h; active compounds read low. activity change, negative = inhibition, % at 57.5 µM. hit rate 4.5% among 410,000; in the data active = activity change below about -60%; inconclusive = no clear call, values can overlap the other calls; inactive = above about -39%
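Cell-based, HFFs, 1000 cells/well, 16 h 37C; cpds in DMSO + HCMV-luc, MOI 1 PFU/cell; 72 h 37C; OneGlo luminescence after 5 min RT; norm. to buffer vs Salinomycin 10uM.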
Large screens that a line does not name were inactive. Unless noted, calls come from the whole dose curve; as a rule, active = well fitted curve in the direction sought with a large enough effect; inconclusive = small, poorly fitted or top-dose-only effect, or another doubt; inactive = no such curve, though single readings can be large; an effect the other way counts as inactive or inconclusive.

COC(=O)C(Nc1cc(OC)ccc1OC)(c1ccccc1)C(Nc1cc(OC)ccc1OC)c1ccc(C(F)(F)F)cc1 (stereo not given)	none (no result: Sm TGR inh, HCV inh, FMDV inh, VACV Venus inh, Vaccinia mCherry)
O=C(NCc1cccnc1)c1ccc(Cl)c(S(=O)(=O)N2CCOCC2)c1	none (no result: HCV inh)
CC(=O)Oc1ccc(N2C(=O)C3C(C2=O)C(C(=O)c2ccc(Cl)cc2)N2CCCC32)cc1 (stereo not given)	Sm TGR inh 20µM, FMDV inh inconclusive
COc1ccc2cc3c(N)nn(C(=O)c4cccc(F)c4)c3nc2c1	HCMV inh -81 (no result: VACV Venus inh, Vaccinia mCherry)
CN(C)CCNc1ccc2ncn3c4ccc(O)cc4c(=O)c1c23	HCV inh inconclusive, FMDV inh inconclusive, VACV Venus inh 1.1µM, Vaccinia mCherry 0.79µM, HCMV inh -93 (no result: Sm TGR inh)
O=C(CSc1nnc(-c2ccccc2Br)o1)N1CCN(C(=O)c2ccco2)CC1	VACV Venus inh inconclusive, Vaccinia mCherry 12.6µM (no result: FMDV inh)
Nc1nn(-c2ccccc2)c2ccc([N+](=O)[O-])cc12	Vaccinia mCherry inconclusive
Cc1ccc(OCCCC(=O)NC2CCCCC2)cc1	Sm TGR inh 40µM
CCOc1cc(C(=O)OCC(=O)Nc2ccc(Cl)cn2)ccc1OCC(=O)N1CCOCC1	none
CC1=C(C(N)=O)N2C(=O)[C@@H](NC(=O)Cc3ccccc3)C2SC1 (stereo not given in full)	none (no result: Sm TGR inh, HCV inh, VACV Venus inh, Vaccinia mCherry, HCMV inh)
COc1ccc(C(=O)CSC#N)cc1OC	Sm TGR inh inconclusive, HCMV inh inconclusive
CCc1nc(N=Nc2c(O)[nH]c3ccccc23)c2c3c(sc2n1)CCC3	HCV inh inconclusive, VACV Venus inh 10µM, Vaccinia mCherry 15.8µM, HCMV inh inconclusive
CC(CCN1CCC(n2nccc2NC(=O)c2ccccc2Cl)CC1)c1ccccc1 (stereo not given)	none (no result: VACV Venus inh, Vaccinia mCherry)
CC(=O)Nc1nc(-c2ccc3c(c2)CCN3C(=O)C2CC2)c(C)s1	HCMV inh -98
CCOc1ccc2c(c1)C(C)=CC(C)(C)N2S(=O)(=O)c1ccc(NC(C)=O)cc1	HCV inh inconclusive, HCMV inh inconclusive (no result: VACV Venus inh, Vaccinia mCherry)
CCOC(=O)N1CCN(C(c2ccc(Cl)cc2)c2sc3nc(C)nn3c2O)CC1 (stereo not given)	none
CC12CCC(O)CC1CCC1C2CCC2(C)C(C3=CC(=O)OC3)C(O)CC12O (stereo not given)	HCV inh inconclusive, FMDV inh inconclusive, VACV Venus inh 1.78µM, Vaccinia mCherry 1.26µM, HCMV inh -97.3 (no result: Sm TGR inh)
CCc1nnc(N/N=C/c2ccc(N3CCC(C)CC3)c([N+](=O)[O-])c2)n1N	HCV inh inconclusive, VACV Venus inh inconclusive, Vaccinia mCherry 10µM
CC(C)CNC(=O)CCc1nc(-c2ccccc2)no1	none
CC(=O)Oc1cccc(N2C(=O)C3C4C=CC(C4)C3C2=O)c1 (stereo not given)	none (no result: VACV Venus inh, Vaccinia mCherry)
CCCC(=O)Nc1ccc(-c2nc3cc(C)ccc3o2)cc1	HCV inh 11µM
CCn1nc(-c2ccccc2)c2nc3ccccc3nc21	FMDV inh inconclusive, HCMV inh -60 (no result: Vaccinia mCherry)
CN(Cc1cccc2ccccc12)C(=O)c1cc(COc2c(F)cccc2F)on1	HCMV inh inconclusive
COc1nc(NS(=O)(=O)c2ccc(C)cc2)nc(C)c1Cl	none
Nn1cnnc1N/N=C/c1ccc(Cl)c([N+](=O)[O-])c1	Sm TGR inh inconclusive, VACV Venus inh inconclusive, Vaccinia mCherry inconclusive
COc1ccc(/C=C2\CCC(C3CCCC3)C2=O)cc1 (stereo not given)	none
c1ccc2oc(-c3[nH]ncc3CN3CCC(N4CCSCC4)CC3)cc2c1	FMDV inh inconclusive (no result: VACV Venus inh, Vaccinia mCherry)
Cc1cc(C)c2ccccc2n1	none (no result: Sm TGR inh, HCV inh, FMDV inh, HCMV inh)
COc1ccc(CNC(=O)CS(=O)Cc2nc(-c3ccc(OC)c(OC)c3)oc2C)cc1 (stereo not given)	Sm TGR inh 25µM
CNc1nc(-c2ccc3c(c2)CCN3C(=O)CC(C)(C)C)c(C)s1	none (no result: VACV Venus inh, Vaccinia mCherry)
CCn1c(CSCc2ccc(C)cc2)nnc1SCC(=O)N1CCN(c2ccccc2)CC1	HCV inh inconclusive, FMDV inh 22µM, VACV Venus inh inconclusive, Vaccinia mCherry inconclusive
Cc1ccc(-n2ncc(Br)c(Br)c2=O)cc1	Sm TGR inh 6.3µM, HCV inh inconclusive, FMDV inh inconclusive (no result: VACV Venus inh, Vaccinia mCherry, HCMV inh)
O=S(=O)(NC1CCN(Cc2ccccc2)CC1)c1ccc2ccccc2c1	none
O=C(Nc1ccc(N2CCCCC2)cc1)c1ccc([N+](=O)[O-])o1	HCV inh inconclusive, Vaccinia mCherry inconclusive, HCMV inh -96
O=C(c1ccc(-c2nc3ccccc3s2)o1)N1CCN(c2ccccc2O)CC1	HCV inh inconclusive, FMDV inh inconclusive
CCCCn1nnc(N(C(=O)c2cccs2)C(=O)c2cccs2)n1	Sm TGR inh 4.5µM (no result: VACV Venus inh, Vaccinia mCherry)
O=C(Nc1cccc(C(=O)N2CCCCCC2)c1)c1ccco1	none (no result: Vaccinia mCherry)
CCOc1cccc(C(=O)Nc2nc(-c3ccc(S(=O)(=O)N4CCOCC4)cc3)cs2)c1	FMDV inh 18µM (no result: Vaccinia mCherry)
CC(=O)Nc1ccc(S(=O)(=O)N2CCC(c3nnc(-c4ccc(C)cc4)o3)CC2)cc1	FMDV inh inconclusive, HCMV inh -96
Cc1c(C(=O)N2CCN(Cc3ccc4c(c3)OCO4)CC2)sc2ncnc(N3CCN(c4ccccc4F)CC3)c12	HCV inh inconclusive, FMDV inh 28.2µM, HCMV inh -76.4 (no result: VACV Venus inh, Vaccinia mCherry)
O=C(NNC(=O)C12CC3CC(CC(C3)C1)C2)c1ccccn1	HCV inh inconclusive, FMDV inh inconclusive, VACV Venus inh inconclusive, Vaccinia mCherry 10µM, HCMV inh -107
Cn1c(=O)[nH]c(=O)c2c1nc(CN1CCN(c3ccccc3F)CC1)n2Cc1ccc(F)cc1	none (no result: HCV inh)
COc1ccc(-c2nnc(S/C(=C/c3ccc(Cl)cc3)C(=O)O)o2)cc1	none
CCCCCCn1c(O)c(C(C)=NC)c(=O)[nH]c1=O	none (no result: FMDV inh)
Cc1ccccc1C(=O)N1CCC2CC1c1cc(-c3ccc(F)cc3)ccc12 (stereo not given)	HCV inh inconclusive, FMDV inh 32µM (no result: Sm TGR inh)
Cc1cc(C(O)c2ncc(-c3cccc(F)c3)[nH]2)ccc1F (stereo not given)	none (no result: Sm TGR inh, HCV inh)
O=C(Nc1ccccc1-c1nc2ccccc2[nH]1)c1ccc(N2C(=O)CCC2=O)cc1	HCV inh 10µM, FMDV inh inconclusive
CN(C)CC/C=C1\c2ccccc2Sc2cc(F)c(Cl)cc21	HCV inh inconclusive, FMDV inh inconclusive, VACV Venus inh inconclusive, HCMV inh -65 (no result: Sm TGR inh)
CCOC(=O)c1cc(NC(=O)c2ccc(OC)cc2)c(=O)n2c1oc1ccc(Cl)cc12	none (no result: HCV inh)
NC(=O)c1cc(N2C(=O)C3CC=CCC3C2=O)ccc1N1CCCCC1 (stereo not given)	none (no result: VACV Venus inh, Vaccinia mCherry)
COc1cc(C(=S)N(C)C)ccc1O	none
CCN(CC)c1cc(C)c2cc(NC(=O)c3cccc(OC)c3OC)ccc2n1	HCMV inh inconclusive (no result: HCV inh)
CCOc1ccc2nc(NC(=O)c3ccc(OC)c(S(=O)(=O)N4CCOCC4)c3)sc2c1	FMDV inh inconclusive (no result: VACV Venus inh, Vaccinia mCherry)
CC1CCN(CC(=O)Nc2ccccc2-c2ccccc2)CC1	HCV inh 35.5µM
O=C(N/N=C/c1ccncc1)c1ccc(OCc2ccccc2)cc1	HCMV inh -62 (no result: VACV Venus inh, Vaccinia mCherry)
O=[N+]([O-])c1ccc2c(c1)C(=Nc1ccccc1)c1ccccc1-2	HCMV inh -92 (no result: Sm TGR inh)
Cc1c(C(C)NC(=O)c2cc(COc3cccc4cnccc34)on2)cnn1C (stereo not given)	HCV inh 7.1µM, FMDV inh inconclusive, HCMV inh -86 (no result: VACV Venus inh, Vaccinia mCherry)
